Tb PFK block – inhibitors of T. brucei phosphofructokinase. O15648. hit rate 0.17% among 330,000. T. brucei PFK, ADP-Glo luminescence. Potency, µM (series often up to 57.5 µM), without a hit: top-dose activity, negative = inhibition, hits mostly inhibitors. AID 485367;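 also: 0% = uninhibited 1x PFK enzyme wells and -100% = no-enzyme wells; nearly all actives have a fitted effect of over 60% in size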
Target sequence (O15648 whole entry, looked up): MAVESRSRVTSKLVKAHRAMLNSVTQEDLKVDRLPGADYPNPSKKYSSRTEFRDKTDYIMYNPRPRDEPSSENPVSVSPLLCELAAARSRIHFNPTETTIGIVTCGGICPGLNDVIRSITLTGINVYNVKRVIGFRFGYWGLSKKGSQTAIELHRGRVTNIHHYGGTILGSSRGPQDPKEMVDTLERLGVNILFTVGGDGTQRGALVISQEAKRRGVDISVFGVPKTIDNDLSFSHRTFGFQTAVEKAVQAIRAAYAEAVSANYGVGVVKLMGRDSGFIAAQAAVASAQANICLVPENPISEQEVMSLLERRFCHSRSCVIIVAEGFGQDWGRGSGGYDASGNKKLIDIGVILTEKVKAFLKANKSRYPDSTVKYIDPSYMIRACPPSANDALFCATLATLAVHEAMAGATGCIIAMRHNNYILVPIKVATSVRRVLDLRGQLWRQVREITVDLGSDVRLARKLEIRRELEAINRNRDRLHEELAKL
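In TEA buffer at pH 8.0 with 5 mM MgCl2, enzyme (1.25 nM) converted F6P (0.5 mM) and ATP (0.1 mM) for 45 min at room temperature. ADP product was read by luciferase luminescence.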
PLK1 PBD block – PLK1 (human) polo-box domain binding inhibition | AID 720504 | Potency, µM, inactives show max response, negative = inhibition, usual class: inhibitors | Plk1 PBD binding of FITC phosphopeptide, fluorescence polarization | hit rate 2.8% among 360,000; also: series mostly up to about 57 µM; % is scaled to controls: 0 for no effect and ±100 for the full control effect; nearly all actives have a fitted effect of over 65% in size
VDR inhibitor – inhibitors of human vitamin D receptor; VDR-SRC2-3 peptide fluorescence polarization, 2 h; AID 504847; hit rate 0.93% among 400,000; Potency, µM, for the others: max response, negative = inhibition, usual class: inhibitors; P11473; also: % is scaled to controls: 0 for no effect and ±100 for the full control effect
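Reagent solutions, kept cold and dark, are dispensed first; compounds are then pinned in at 23 nl, plates briefly spun, and incubated 2 h at ambient temperature. Inhibition of VDR–SRC2-3 peptide binding is read by fluorescence polarization.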
BRCA1 expr up – activators of BRCA1 expression; MCF7-BRCA1-FFLuc reporter, luminescence, 48 h; response scale: scaled: vehicle 0%, 10 µM genistein 100%; hit rate 1.1% among 380,000; Potency, µM (doses to about 46.1 µM), for the others: top-dose activation, hits mostly activators; also: nearly all actives have a fitted effect of over 80% in size
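Compounds are tested at multiple concentrations on MCF7 BRCA1-luciferase reporter cells seeded at 2000 per well; after 48 h, a single luminescence end-point is taken and curves fitted to the normalized data.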
* hit, by the source's call; u = inconclusive; x = not tested or not shown; ! = repeats disagree. Sampled rows, rich in hits. Any-hit rate of the full collection: about 3.9%. Calls follow the shape of the dose curve; as a rule, active = well fitted curve in the direction sought with a large enough effect; inconclusive = small, poorly fitted or top-dose-only effect, or another doubt; inactive = no such curve, though single readings can be large; an effect the other way counts as inactive or inconclusive. Potency is read from the fitted curve at half-maximal effect.

SMILES	Tb PFK block	PLK1 PBD block	VDR inhibitor	BRCA1 expr up
Cc1c(C(=O)NC(=S)Nc2ccc3c4c(cccc24)CC3)cccc1[N+](=O)[O-]	1%	-21%	-4%	9%
O=C(CSC(=O)c1ccccc1)Nc1ccccc1F	-6%	3.4µM*	79µM*	-9%
S=C1SCN(Cc2ccccn2)CN1Cc1ccco1	u	u	u	-66%
CCC(c1nnnn1-c1ccc2c(c1)OCCO2)N1CCN(c2cc(C)ccc2C)CC1 (centres undefined)	x	3%	x	-38%
CCOC(=O)c1c(C)nc(C)c(C(=O)OCC)c1-c1ccc(O)c(OC)c1	-2%	6.7µM*	u	-17%
O=C(CCN1CCN(S(=O)(=O)c2cccc([N+](=O)[O-])c2)CC1)Nc1ccccc1F	-12%	27µM*	-27%	11%
Cc1ccc(NC(=O)Nc2cccs2)cc1	-24%	-9%	-1%	1.3µM*
CC(C)OCCOc1ccc2oc(-c3ccco3)cc(=O)c2c1	u	-9%	8%	8.9µM*
CCOC(=O)C1CCN(CCC(=O)Nc2ccccc2OC)CC1	x	x	3%	x
COCCN1CSC(=S)N(Cc2ccco2)C1	1%	17µM*	89µM*	91%
CCN(CC)CCC(=O)N1c2ccccc2Sc2ccc(Cl)cc21	-12%	3%	50µM*!	-37%
COc1ccc(-c2cnc(C(O)c3ccccc3)[nH]2)cc1 (centres undefined)	x	-13%	x	13µM*
CCN(CC)c1ccc(/C=C/c2sc3ccccc3[n+]2CCCCI)cc1	x	x	x	-52%
Cc1ccccc1N1CCN(C(=O)c2ccccc2NC(=O)c2ccccc2C(=O)O)CC1	5%	30µM*	-22%	9%
Cc1cccc(OCC(=O)Nc2ccc3c4c(cccc24)CC3)c1C	1%	27µM*	-29%	-1%
O=C(CNC(=O)c1cccs1)c1ccc(Br)cc1	-7%	-1%	-7%	5.6µM*
O=c1c2c3c(sc2n2cnnc2n1-c1ccccc1)N(Cc1ccccc1)CCC3	-3%	30µM*	u	22%
Cn1c(C(=O)NCCc2ccccc2)cc(=O)n(C)c1=O	1%	24µM*	u	5%
O=C1CCCCCCC(=O)[C@H](O)C[C@H](c2ccccc2)O1	x	-3%	x	3%
N#C/C(=C\c1ccc(OCc2ccc(F)cc2)cc1)C(=O)Nc1cccc(C(=O)O)c1	-5%	u	u	11µM*
CCOC(=O)c1c(NC(=O)c2cc3nc(-c4ccccc4)cc(C(F)(F)F)n3n2)sc2c1CCC(C)C2 (centres undefined)	x	x	-7%	x
N#Cc1c(-c2cccnc2)c2c([nH]c1=S)CCCC2	-29%	12µM*	-24%	25%
CC(C)CSC1=NSC2=NC(=O)/C(=C\c3cccs3)C(=N)N12	-7%	u	-16%	-14%
CC(C)(C)c1ccc(NC(=O)Nc2ccc(F)cc2)cc1	-3%	27µM*	0%	u
CCc1ccc(NC(=O)CCc2c(C)nn(-c3ccc(N4CCCC4)nn3)c2C)cc1	x	x	-7%	x
SMILES	Tb PFK block	PLK1 PBD block	VDR inhibitor	BRCA1 expr up
COc1ccc(C(=O)O/N=C(\N)c2ccccn2)cc1	15µM*	-14%	3%	u
CCC1CN(S(=O)(=O)c2cc(-c3cc(C)no3)ccc2C)c2cc(Cl)ccc2O1 (centres undefined)	x	x	12%	x
CSC1=NSC2=NC(=O)/C(=C/c3coc4ccccc4c3=O)C(=N)N12	5%	21µM*	50µM*	-11%
Cc1ccc(C(=O)N/C(=C\c2ccccc2)C(=O)OCc2ccccc2)cc1	-6%	3%	-14%	7.9µM*
CCOC(=O)c1c(-c2ccccc2)oc2ccc(O)c(CN3CCOCC3)c12	-6%	12µM*	-21%	-19%
CCCc1cc(C(=O)Nc2sc(C)c(CC)c2C#N)no1	0%	27µM*	u	20%
c1ccc(CNc2ncnc3ccc(-c4ccoc4)cc23)cc1	x	x	25µM*	x
COc1ccccc1NS(=O)(=O)c1cc(NC(=O)C2CCC2)ccc1N1CCCCC1	2%	6µM*	u	-33%
O=C(Cn1nnc(-c2ccccc2F)n1)N1CCCCC1	-5%	-1%	-1%	8.9µM*
COc1ccc(C(=O)NCc2ccncc2)cc1OC	4%	-3%	-8%	-12%
S=c1[nH]nc(-c2ccc(Cl)cc2Cl)n1-c1ccc2c(c1)OCCO2	0%	27µM*	-6%	4%
Cc1nc(Oc2ccccc2C)c2oc3ccccc3c2n1	x	x	3%	x
Cn1c(O)c(N=NC(=O)CNC(=O)c2ccccc2)c2ccccc21	3%	4%	1%	-8%
COc1ccc(CCN2C(=O)CC(NC34CC5CC(CC(C5)C3)C4)C2=O)cc1OC (centres undefined)	-2%	-10%	14%	-108%
CCc1ccc(CCC(=O)N2CCN(S(=O)(=O)c3ccc(Br)cc3)CC2)cc1	x	-1%	x	-31%
O=C(Nc1ccc(Cl)cc1Cl)c1cnn2c1NC(=C1CC1)C=C2C(F)F	x	x	x	2%
CC(=O)Nc1ccc(Nc2ccccc2)cc1	-3%	-17%	4%	51%
O=C(/C=C\c1ccccc1)Nc1ccc(NC(=O)c2ccco2)cc1	1%	3.4µM*	20µM*	61%
O=C(NC(=S)Nc1cccc(NC(=S)NC(=O)c2ccccc2)c1)c1ccccc1	x	-29%	-3%	2%
CCCS(=O)(=O)NC(=O)C1(C)CCN(C(=O)c2c(-c3ccccc3)noc2C)C1 (centres undefined)	x	-6%	x	8%
COCCCNC(=O)c1nn(-c2ccc(C)cc2)c(=O)n(C)c1=O	x	x	6%	x
Cc1nnc2sc(COc3ccccc3)nn2c1=O	1%	-2%	2%	-3%
O=C(Cc1cccs1)N/N=C/c1ccccc1	2%	4%	11%	45%
COc1cccc([C@@H]2Oc3ccc(Br)cc3C[C@H]2OC(=O)N[C@H](C)C2CCCCC2)c1	x	x	-5%	x
O=C(O)c1cccc(N2C(=O)C3CC=CCC3C2=O)c1 (centres undefined)	3%	-6%	10%	7%
SMILES	Tb PFK block	PLK1 PBD block	VDR inhibitor	BRCA1 expr up
COc1ccc([C@H]2Cc3cc(O)cc(O)c3C(=O)O2)cc1O	10%	-16%	-6%	10µM*
CC(=O)Oc1ccc2c(c1)O/C(=C\c1ccncc1)C2=O	1%	u	-13%	0%
COc1ccc2cc(CNc3ccc(OC)c(OC)c3)c(=O)n(CC(=O)Nc3ccc(C)cc3)c2c1	x	x	6%	-11%
CCCn1nc([N+](=O)[O-])c(C(C#N)c2nc3ccccc3o2)c(Cl)c1=O (centres undefined)	-5%	30µM*	u	-69%
Cc1ccc(S(=O)(=O)NCCC(=O)Nc2ccc(C)cc2C(=O)c2ccccc2)cc1	7%	27µM*	u	-19%
Cc1ccc(N2CCN(C(=O)c3cn(C)c4ccc(S(=O)(=O)N(C)C)cc4c3=O)CC2C)cc1 (centres undefined)	x	x	-4%	-9%
COc1ccc(NC2=CC(=O)CC(C)(C)C2)cc1	-4%	-8%	-10%	-10%
COc1ccc(-c2cc(C(=O)N/N=C/c3ccc4c(c3)OCO4)c3ccccc3n2)c(OC)c1	2%	1%	-10%	19%
CCN(CC)S(=O)(=O)c1cccc(C(=O)N2CC(O)CC2C(=O)OC)c1 (centres undefined)	-1%	30µM*	-11%	5%
Cc1ccc(C(NC(=O)N2CCOCC2)C(Cl)Cl)cc1F (centres undefined)	3%	27µM*	-2%	64%
CC1=C(c2ccc(C)c(C)c2)S(=O)(=O)N(Cc2ccc(C(=O)NCc3cccc(C)c3)cc2)C1=O	x	x	0%	x
